Assay in all cases: DAPPL (digital affinity profiling via proximity ligation, sequencing); 10 mM Tris-HCl pH 7.5, 50 mM NaCl, 1 mM DTT, 4% glycerol, room temperature, 30 min; GST-TFs on glutathione beads, 16-mer random dsDNA library, 0.1% formaldehyde crosslink after washing; high values mean tight binding
The target of one experiment is T1, FLI1 (Homo sapiens, UniProt Q01543 1-452).
T1 sequence: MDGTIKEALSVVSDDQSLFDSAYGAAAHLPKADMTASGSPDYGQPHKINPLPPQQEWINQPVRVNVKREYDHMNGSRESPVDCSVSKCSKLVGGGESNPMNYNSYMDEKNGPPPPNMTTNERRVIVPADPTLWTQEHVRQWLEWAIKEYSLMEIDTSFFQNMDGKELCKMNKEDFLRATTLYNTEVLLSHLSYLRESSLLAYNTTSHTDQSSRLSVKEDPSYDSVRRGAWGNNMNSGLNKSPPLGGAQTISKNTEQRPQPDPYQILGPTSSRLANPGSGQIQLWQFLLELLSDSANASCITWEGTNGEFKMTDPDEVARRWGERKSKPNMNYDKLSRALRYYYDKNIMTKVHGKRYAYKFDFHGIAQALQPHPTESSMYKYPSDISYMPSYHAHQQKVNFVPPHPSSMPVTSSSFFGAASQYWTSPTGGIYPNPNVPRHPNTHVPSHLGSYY
Conditions: protein: recombinant; tags: N-terminal GST; dsDNA, one strand shown. Put shortly: (§1)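 Sequencing on an Illumina NextSeq500 followed washing, crosslinking with 0.1% formaldehyde, proximity ligation (BsaI/T4 ligase, 1 h, 37 °C) and PCR amplification of pools that had been incubated for 30 min at room temperature with 200 nmole of a random double-stranded 16-mer DNA library in Tris/NaCl/DTT/glycerol buffer. Each pool held DNA-barcoded human transcription factors, expressed in yeast as GST fusions and captured on glutathione beads, plus a tag-only sample. Binding signal is a hexamer's read frequency for a factor divided by its frequency in the tag-only sample.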

The target of a further experiment is T2, ELK1 (Homo sapiens, UniProt P19419 1-428).
T2 sequence: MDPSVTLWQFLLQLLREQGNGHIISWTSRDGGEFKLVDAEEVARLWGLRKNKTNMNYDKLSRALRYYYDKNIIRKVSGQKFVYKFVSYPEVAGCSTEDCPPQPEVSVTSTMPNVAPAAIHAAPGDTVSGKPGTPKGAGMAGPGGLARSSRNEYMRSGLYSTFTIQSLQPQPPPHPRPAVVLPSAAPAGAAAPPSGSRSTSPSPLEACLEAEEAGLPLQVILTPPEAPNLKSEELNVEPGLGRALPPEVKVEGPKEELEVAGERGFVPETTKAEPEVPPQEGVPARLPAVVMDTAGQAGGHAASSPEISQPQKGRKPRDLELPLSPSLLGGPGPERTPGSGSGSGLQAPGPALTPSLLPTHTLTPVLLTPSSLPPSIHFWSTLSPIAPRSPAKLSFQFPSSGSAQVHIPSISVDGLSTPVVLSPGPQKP
Conditions: protein: recombinant; tags: N-terminal GST; dsDNA, one strand shown. Put shortly:
as §1

Another experiment deals with T3, GABPA (Homo sapiens, UniProt Q06546 1-454).
T3 sequence: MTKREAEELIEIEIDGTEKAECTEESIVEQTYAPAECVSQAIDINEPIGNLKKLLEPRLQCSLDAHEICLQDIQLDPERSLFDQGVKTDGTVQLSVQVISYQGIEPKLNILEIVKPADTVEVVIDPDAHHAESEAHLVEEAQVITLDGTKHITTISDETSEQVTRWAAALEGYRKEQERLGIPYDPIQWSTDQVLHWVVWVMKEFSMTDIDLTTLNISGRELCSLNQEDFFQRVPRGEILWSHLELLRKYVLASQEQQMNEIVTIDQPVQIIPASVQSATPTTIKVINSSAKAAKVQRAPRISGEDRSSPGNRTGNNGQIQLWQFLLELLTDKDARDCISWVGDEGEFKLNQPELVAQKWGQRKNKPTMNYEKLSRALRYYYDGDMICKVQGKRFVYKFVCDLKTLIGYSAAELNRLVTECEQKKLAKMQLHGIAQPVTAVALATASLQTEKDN
Conditions: protein: recombinant; tags: N-terminal GST; dsDNA, one strand shown. The procedure, abridged:
as §1

The target in a further experiment is T4, ERG (Homo sapiens, UniProt P11308 1-479).
T4 sequence: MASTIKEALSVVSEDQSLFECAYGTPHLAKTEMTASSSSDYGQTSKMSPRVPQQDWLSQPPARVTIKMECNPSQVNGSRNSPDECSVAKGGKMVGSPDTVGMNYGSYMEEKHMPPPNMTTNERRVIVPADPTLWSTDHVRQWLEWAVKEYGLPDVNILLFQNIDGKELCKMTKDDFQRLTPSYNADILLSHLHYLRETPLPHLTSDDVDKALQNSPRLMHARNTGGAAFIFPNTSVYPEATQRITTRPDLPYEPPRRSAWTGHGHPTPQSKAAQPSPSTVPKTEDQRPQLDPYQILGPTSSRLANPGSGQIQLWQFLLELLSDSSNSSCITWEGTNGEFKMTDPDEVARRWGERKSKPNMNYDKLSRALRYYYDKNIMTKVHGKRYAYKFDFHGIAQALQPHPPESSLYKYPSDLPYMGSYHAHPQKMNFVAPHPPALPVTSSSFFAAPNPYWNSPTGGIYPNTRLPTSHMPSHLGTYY
Conditions: protein: recombinant; tags: N-terminal GST; dsDNA, one strand shown. The procedure, abridged: as §1

The target of a further experiment is ELF1 (Homo sapiens, UniProt P32519 1-619). Conditions: protein: recombinant; tags: N-terminal GST; dsDNA, one strand shown. The procedure, abridged:
as §1

In another experiment the target is T5, EHF (Homo sapiens, UniProt Q9NZC4 1-300).
T5 sequence: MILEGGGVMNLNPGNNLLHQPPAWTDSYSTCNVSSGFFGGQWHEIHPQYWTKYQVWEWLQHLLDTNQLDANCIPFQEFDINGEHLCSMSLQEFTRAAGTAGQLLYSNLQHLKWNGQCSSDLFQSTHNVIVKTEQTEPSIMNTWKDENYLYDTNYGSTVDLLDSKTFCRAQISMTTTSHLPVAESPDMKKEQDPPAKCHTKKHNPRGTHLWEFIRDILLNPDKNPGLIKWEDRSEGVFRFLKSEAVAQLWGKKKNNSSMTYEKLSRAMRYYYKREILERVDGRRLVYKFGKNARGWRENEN
Conditions: protein: recombinant; tags: N-terminal GST; dsDNA, one strand shown. The procedure, abridged:
as §1

Another experiment has as its target SPI1 (Homo sapiens, UniProt P17947 1-270). The conditions noted are these: protein: recombinant; tags: N-terminal GST; dsDNA, one strand shown. The procedure, abridged:
as §1

For a further experiment, the target named is SPIB (Homo sapiens, UniProt Q01892 1-262). Conditions: protein: recombinant; tags: N-terminal GST; dsDNA, one strand shown. Put shortly: as §1
For a further experiment, the target named is T6, ELK3 (Homo sapiens, UniProt P41970 1-407).
T6 sequence: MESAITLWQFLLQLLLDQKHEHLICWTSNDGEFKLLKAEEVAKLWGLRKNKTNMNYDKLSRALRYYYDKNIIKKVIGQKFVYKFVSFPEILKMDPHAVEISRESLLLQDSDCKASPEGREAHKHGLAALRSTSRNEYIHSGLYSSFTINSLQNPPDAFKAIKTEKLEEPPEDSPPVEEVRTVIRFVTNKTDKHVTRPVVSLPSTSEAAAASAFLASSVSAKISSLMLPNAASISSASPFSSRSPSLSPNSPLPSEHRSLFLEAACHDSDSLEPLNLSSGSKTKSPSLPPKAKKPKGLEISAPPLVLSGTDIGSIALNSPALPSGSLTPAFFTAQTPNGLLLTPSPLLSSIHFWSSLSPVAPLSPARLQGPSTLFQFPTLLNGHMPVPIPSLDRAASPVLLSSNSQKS
Conditions: protein: recombinant; tags: N-terminal GST; dsDNA, one strand shown. Put shortly: as §1

The next experiment deals with T7, FEV (Homo sapiens, UniProt Q99581 1-238).
T7 sequence: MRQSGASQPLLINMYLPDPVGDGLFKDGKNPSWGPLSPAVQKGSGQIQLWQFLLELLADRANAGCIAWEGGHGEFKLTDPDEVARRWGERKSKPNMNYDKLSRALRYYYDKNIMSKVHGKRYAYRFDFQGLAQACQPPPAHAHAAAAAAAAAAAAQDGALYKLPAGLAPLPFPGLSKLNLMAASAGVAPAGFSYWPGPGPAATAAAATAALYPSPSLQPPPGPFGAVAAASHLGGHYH
Conditions: protein: recombinant; tags: N-terminal GST; dsDNA, one strand shown. The procedure, abridged:
as §1

The target of a further experiment is ETV5 (Homo sapiens, UniProt P41161 1-510). The conditions noted are these: protein: recombinant; tags: N-terminal GST; dsDNA, one strand shown. The procedure, abridged:
as §1

For the next experiment, the target named is HSF1 (Homo sapiens, UniProt Q00613 1-529). The conditions noted are these: protein: recombinant; tags: N-terminal GST; chain copies: 3; dsDNA, one strand shown. The procedure, abridged: as §1
Another experiment concerns the target T8, SPIC (Homo sapiens, UniProt Q8N5J4 1-248).
T8 sequence: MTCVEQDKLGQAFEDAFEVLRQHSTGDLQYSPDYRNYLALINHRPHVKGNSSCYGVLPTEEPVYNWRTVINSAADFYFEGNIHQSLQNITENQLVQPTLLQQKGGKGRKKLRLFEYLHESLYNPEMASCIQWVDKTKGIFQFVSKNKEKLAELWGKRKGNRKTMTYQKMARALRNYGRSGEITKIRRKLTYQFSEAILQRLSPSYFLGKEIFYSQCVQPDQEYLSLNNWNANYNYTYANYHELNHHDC
The conditions noted are these: protein: recombinant; tags: N-terminal GST; dsDNA, one strand shown. The procedure, abridged:
as §1

Another experiment concerns the target ELF4 (Homo sapiens, UniProt Q99607 1-663). Conditions: protein: recombinant; tags: N-terminal GST; dsDNA, one strand shown. The procedure, abridged: as §1
A further experiment deals with T9, ELK4 (Homo sapiens, UniProt P28324-2 1-405).
T9 sequence: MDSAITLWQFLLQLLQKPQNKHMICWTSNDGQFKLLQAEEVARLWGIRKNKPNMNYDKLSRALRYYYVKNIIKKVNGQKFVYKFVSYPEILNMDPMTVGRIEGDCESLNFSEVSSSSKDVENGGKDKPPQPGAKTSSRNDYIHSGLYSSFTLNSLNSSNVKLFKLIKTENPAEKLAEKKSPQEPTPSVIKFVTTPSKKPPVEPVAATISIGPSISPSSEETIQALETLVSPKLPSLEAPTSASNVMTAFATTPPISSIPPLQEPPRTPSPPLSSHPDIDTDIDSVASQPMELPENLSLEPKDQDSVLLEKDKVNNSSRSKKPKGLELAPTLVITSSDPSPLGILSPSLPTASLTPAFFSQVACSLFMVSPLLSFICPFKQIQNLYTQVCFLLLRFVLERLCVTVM
Conditions: protein: recombinant; tags: N-terminal GST; dsDNA, one strand shown. Put shortly:
as §1

The next experiment addresses T10, ETV2 (Homo sapiens, UniProt O00321 1-342).
T10 sequence: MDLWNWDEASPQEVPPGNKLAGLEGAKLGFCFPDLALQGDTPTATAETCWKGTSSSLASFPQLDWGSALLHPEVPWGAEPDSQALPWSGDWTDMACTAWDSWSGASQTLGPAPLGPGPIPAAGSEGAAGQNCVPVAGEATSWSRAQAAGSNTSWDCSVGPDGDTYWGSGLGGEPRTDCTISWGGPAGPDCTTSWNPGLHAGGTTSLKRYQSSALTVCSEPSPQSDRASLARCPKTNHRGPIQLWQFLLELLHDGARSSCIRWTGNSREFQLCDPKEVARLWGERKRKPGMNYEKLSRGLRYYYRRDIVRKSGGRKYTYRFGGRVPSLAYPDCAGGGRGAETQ
The conditions noted are these: protein: recombinant; tags: N-terminal GST; dsDNA, one strand shown. The procedure, abridged:
as §1

In a further experiment the target is T11, ELF3 (Homo sapiens, UniProt P78545 1-371).
T11 sequence: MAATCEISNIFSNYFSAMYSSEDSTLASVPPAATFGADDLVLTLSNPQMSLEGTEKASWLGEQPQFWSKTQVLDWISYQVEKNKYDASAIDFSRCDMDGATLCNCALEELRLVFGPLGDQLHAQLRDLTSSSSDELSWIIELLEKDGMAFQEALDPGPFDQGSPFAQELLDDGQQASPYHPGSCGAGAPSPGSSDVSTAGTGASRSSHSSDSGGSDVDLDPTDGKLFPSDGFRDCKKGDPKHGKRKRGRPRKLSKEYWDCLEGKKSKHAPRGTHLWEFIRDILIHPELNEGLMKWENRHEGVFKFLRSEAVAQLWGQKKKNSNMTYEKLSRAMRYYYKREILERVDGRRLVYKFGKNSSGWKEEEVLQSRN
Conditions: protein: recombinant; tags: N-terminal GST; dsDNA, one strand shown. Put shortly: as §1

The target of another experiment is ETV1 (Homo sapiens, UniProt P50549 1-477). Conditions: protein: recombinant; tags: N-terminal GST; dsDNA, one strand shown. Put shortly: as §1
Chain of ETV1 (P50549 whole entry): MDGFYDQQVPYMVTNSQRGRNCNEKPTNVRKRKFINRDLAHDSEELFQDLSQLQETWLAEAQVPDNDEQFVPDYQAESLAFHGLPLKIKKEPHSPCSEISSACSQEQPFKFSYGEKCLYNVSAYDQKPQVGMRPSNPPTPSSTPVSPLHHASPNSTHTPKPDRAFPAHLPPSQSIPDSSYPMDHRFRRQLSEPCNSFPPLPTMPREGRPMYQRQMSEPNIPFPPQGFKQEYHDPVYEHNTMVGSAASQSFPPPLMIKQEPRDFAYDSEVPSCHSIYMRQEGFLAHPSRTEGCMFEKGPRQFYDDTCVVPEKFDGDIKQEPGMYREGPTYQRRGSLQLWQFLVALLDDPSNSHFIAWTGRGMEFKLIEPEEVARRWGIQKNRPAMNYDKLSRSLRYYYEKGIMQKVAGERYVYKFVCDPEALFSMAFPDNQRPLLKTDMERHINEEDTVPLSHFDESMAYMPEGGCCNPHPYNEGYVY

Chain of ETV5 (P41161 whole entry): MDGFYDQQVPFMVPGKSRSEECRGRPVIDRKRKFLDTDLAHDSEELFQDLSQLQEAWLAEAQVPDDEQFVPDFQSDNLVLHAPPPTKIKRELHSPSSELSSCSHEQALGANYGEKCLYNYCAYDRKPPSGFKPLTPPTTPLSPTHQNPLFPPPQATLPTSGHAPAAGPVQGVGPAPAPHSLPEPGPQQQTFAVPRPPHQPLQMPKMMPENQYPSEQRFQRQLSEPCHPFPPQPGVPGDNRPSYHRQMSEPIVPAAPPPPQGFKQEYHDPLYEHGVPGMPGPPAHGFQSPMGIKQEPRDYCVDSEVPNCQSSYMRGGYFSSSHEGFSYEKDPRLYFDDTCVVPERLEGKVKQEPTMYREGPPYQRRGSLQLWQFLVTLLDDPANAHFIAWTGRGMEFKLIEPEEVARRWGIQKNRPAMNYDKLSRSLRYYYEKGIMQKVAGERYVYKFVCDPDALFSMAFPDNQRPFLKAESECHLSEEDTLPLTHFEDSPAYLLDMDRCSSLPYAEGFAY
Chain of SPIB (Q01892 whole entry): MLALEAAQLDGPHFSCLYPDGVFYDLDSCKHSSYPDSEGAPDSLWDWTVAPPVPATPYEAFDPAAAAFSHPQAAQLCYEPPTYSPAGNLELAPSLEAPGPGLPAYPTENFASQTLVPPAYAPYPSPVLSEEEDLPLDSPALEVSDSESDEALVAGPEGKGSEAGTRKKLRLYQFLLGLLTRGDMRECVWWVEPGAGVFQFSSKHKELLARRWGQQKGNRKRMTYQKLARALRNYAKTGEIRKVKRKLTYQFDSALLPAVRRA
Chain of HSF1 (Q00613 whole entry): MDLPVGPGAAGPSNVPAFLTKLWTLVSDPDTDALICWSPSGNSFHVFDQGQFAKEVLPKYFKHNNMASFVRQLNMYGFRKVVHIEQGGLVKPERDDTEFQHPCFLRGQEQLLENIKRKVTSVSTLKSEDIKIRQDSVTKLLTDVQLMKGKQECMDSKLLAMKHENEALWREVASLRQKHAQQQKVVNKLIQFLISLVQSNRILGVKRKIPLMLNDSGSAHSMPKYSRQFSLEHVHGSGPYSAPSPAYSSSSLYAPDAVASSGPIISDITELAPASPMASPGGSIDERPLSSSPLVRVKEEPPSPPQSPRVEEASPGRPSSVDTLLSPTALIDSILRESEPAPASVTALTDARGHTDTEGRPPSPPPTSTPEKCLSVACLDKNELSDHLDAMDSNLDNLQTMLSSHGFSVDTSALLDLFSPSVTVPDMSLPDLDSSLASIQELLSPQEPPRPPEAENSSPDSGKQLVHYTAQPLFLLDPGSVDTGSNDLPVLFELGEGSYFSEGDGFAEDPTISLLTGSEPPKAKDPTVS
Chain of ELF1 (P32519 whole entry): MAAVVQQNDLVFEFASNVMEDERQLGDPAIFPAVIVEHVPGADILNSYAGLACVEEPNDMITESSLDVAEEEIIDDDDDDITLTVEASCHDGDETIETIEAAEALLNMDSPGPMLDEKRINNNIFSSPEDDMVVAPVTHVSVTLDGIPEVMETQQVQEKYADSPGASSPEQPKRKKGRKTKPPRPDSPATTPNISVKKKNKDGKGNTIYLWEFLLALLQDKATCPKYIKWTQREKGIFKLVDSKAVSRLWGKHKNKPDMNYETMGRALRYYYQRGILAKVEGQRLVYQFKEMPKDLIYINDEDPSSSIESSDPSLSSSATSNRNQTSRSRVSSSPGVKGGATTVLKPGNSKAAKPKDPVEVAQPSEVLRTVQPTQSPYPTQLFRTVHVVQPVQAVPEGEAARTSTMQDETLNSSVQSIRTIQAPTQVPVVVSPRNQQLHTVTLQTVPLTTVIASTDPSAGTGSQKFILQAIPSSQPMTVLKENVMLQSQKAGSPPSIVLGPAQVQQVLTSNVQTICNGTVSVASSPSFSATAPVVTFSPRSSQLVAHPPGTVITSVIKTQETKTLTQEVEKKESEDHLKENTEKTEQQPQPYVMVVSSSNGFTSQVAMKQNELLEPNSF
Chain of ELF4 (Q99607 whole entry): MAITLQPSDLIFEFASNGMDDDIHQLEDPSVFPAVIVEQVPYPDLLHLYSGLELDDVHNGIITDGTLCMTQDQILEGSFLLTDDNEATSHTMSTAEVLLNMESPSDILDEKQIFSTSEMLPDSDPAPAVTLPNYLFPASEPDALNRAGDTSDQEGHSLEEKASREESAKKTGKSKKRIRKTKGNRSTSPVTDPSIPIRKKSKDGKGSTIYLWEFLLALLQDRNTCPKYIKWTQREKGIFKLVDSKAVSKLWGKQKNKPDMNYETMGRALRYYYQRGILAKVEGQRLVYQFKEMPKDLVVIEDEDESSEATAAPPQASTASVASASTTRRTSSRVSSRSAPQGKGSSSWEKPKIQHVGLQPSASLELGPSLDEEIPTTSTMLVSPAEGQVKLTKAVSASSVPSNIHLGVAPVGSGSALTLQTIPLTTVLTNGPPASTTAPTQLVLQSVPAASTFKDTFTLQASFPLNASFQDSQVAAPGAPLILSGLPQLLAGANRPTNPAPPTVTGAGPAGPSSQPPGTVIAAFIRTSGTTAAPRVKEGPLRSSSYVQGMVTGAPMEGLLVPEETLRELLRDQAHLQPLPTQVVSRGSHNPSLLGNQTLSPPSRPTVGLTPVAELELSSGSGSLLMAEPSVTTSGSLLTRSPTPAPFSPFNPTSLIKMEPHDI

CGACCA: the binding signal in the experiment with FLI1 was 1.2 fold enrichment (6-mer frequency, TF over GST control); in the experiment with ELK1 it was 1.27 fold enrichment (6-mer frequency, TF over GST control); with GABPA, 1.23 fold enrichment (6-mer frequency, TF over GST control); in the experiment with ERG it was 1.15 fold enrichment (6-mer frequency, TF over GST control); in the experiment with ELF1, 1.31 fold enrichment (6-mer frequency, TF over GST control); with EHF, 1.28 fold enrichment (6-mer frequency, TF over GST control). Further, the binding signal is 1.24 fold enrichment (6-mer frequency, TF over GST control) with SPI1; 1.16 fold enrichment (6-mer frequency, TF over GST control) with SPIB; 1.37 fold enrichment (6-mer frequency, TF over GST control) with ELK3; 1.3 fold enrichment (6-mer frequency, TF over GST control) with FEV; 1.17 fold enrichment (6-mer frequency, TF over GST control) with ETV5; 1.14 fold enrichment (6-mer frequency, TF over GST control) in the experiment with HSF1. Besides, the binding signal in the experiment with SPIC is 1.12 fold enrichment (6-mer frequency, TF over GST control); with ELF4, 1.39 fold enrichment (6-mer frequency, TF over GST control); with ELK4 it was 1.31 fold enrichment (6-mer frequency, TF over GST control); with ETV2 it was 1.35 fold enrichment (6-mer frequency, TF over GST control); with ELF3, 1.32 fold enrichment (6-mer frequency, TF over GST control); in the experiment with ETV1, 1.23 fold enrichment (6-mer frequency, TF over GST control).

For the origin of these results see article PMC7862700, “An all-to-all approach to the identification of sequence-specific readers for epigenetic DNA modifications on cytosine”.
